Data from PubChem BioAssay (NCI).
The panel holds about 83,000 compounds, 20% with a hit somewhere; the sample as a whole holds those more often.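 Activity criterion: percent growth below 10, measured after cells in 96-well plates were exposed to a single compound concentration for 48 hours.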 Unmarked numbers belong to inactive results. Calls of active or inactive are those of the source.

Assays:
Experiment in all cases: NCI-60 one-dose screen, 48 h (100 = growth as untreated, 0 = no growth, -100 = all killed)
Settings in all cases: 10 µM unless noted
[1] = system: HCT-15 colon
[2] = system: HT29 colon
[3] = system: SNB-75 CNS
[4] = system: SNB-19 CNS
[5] = system: U251 CNS
[6] = system: SK-MEL-5 melanoma
[7] = system: UACC-62 melanoma
[8] = system: LOX IMVI melanoma
[9] = system: SK-MEL-28 melanoma
[10] = system: SK-MEL-2 melanoma
[11] = system: EKVX NSCLC
[12] = system: SN12C renal
[13] = system: UO-31 renal
[14] = system: TK-10 renal
[15] = system: ACHN renal
[16] = system: CAKI-1 renal
[17] = system: A498 renal
[18] = system: CCRF-CEM leukemia
[19] = system: MOLT-4 leukemia
[20] = system: PC-3 prostate

COC(=O)[C@@H](Cc1c[nH]c2ccccc12)NC[C@@H](O)CN1C(=O)/C(=C\c2cc(OC)c(OC)c(OC)c2)c2ccccc21
growth [1]: 53.9% | growth [2]: 40.9% | growth [3]: 58.3% | growth [4]: 66.2% | growth [5]: 55.6% | growth [6]: 59.8% | growth [7]: 49.8% | growth [8]: 50.9% | growth [9]: 85.5% | growth [10]: 58.1% | growth [11]: 85.7% | growth [12]: 73% | growth [13]: 58.3% | growth [14]: 101% | growth [15]: 75.5% | growth [16]: 73.1% | growth [17]: 69.5% | growth [18]: 20.7% | growth [19]: 1.92% (active)

COc1cccc(NC(=O)c2sc3nc(C)c(C(=O)c4ccccc4)cc3c2N)c1
growth [1]: 87% | growth [2]: 102% | growth [3]: 60.8% | growth [4]: 78% | growth [5]: 82.8% | growth [6]: 93.8% | growth [7]: 73.1% | growth [8]: 97.8% | growth [9]: 82.2% | growth [10]: 93.7% | growth [11]: 69.1% | growth [12]: 94.4% | growth [13]: 93% | growth [14]: 102% | growth [15]: 96.6% | growth [16]: 63.2% | growth [17]: -2.09% (active) | growth [18]: 99% | growth [19]: 115%

O=C(/C=C\c1ccc(O)c(O)c1)c1ccccc1O
growth [1]: 46% | growth [2]: 90.8% | growth [3]: 76.9% | growth [4]: 81.4% | growth [5]: 69% | growth [6]: 77.2% | growth [7]: 72.6% | growth [8]: 75.1% | growth [9]: 94.9% | growth [10]: 125% | growth [11]: 73.3% | growth [12]: 71.9% | growth [13]: 49.6% | growth [14]: 88.7% | growth [15]: 78.3% | growth [16]: 8.01% (active) | growth [17]: 98.9% | growth [18]: 14.7% | growth [19]: 49.1%

COc1cc(OCc2cccc(-c3ccccc3)c2C)cc(OC)c1CN1CCCCC1C(=O)NCCOCCOCCN (stereo unspecified)
growth [1]: 87.9% | growth [2]: 5.46% (active) | growth [3]: 73.8% | growth [4]: 67.9% | growth [5]: 25.7% | growth [6]: 87.2% | growth [7]: 99.4% | growth [8]: -73.7% (active) | growth [9]: 87.7% | growth [10]: 98.4% | growth [11]: 85.5% | growth [12]: 87.6% | growth [13]: 79.1% | growth [14]: 125% | growth [15]: 98.7% | growth [16]: 92.4% | growth [17]: 72.9% | growth [18]: 1% (active) | growth [19]: 38.4%

O=C1C2C(c3cccs3)C=C(c3ccc(Cl)cc3)N2C(=S)N1c1ccccc1 (stereo unspecified)
growth [1]: 112% | growth [2]: 114% | growth [3]: 97.9% | growth [4]: 94.4% | growth [5]: 97.9% | growth [6]: 97.8% | growth [7]: 88.8% | growth [8]: 98% | growth [9]: 105% | growth [10]: 102% | growth [11]: 109% | growth [12]: 95.8% | growth [13]: 71.4% | growth [14]: 116% | growth [15]: 95.5% | growth [16]: 91.3% | growth [17]: 88.6% | growth [18]: 98.3% | growth [19]: 95.4%

c1ccc2c(-c3cnn4cc(-c5ccc(N6CCNCC6)cc5)cnc34)ccnc2c1
growth [1]: -55.6% (active) | growth [2]: -76.9% (active) | growth [3]: -96.9% (active) | growth [4]: -57.8% (active) | growth [5]: -79% (active) | growth [6]: -84.7% (active) | growth [7]: -84.2% (active) | growth [8]: -85.8% (active) | growth [9]: -90.7% (active) | growth [10]: -59.2% (active) | growth [11]: -37.3% (active) | growth [13]: -93.4% (active) | growth [14]: -74.8% (active) | growth [15]: -99.3% (active) | growth [16]: -99.6% (active) | growth [17]: -87% (active) | growth [18]: -48.2% (active) | growth [19]: -28.7% (active)

FC(F)(F)c1cccc(-c2nnn(Cc3cc(-c4cccc(Cl)c4)no3)n2)c1
growth [1]: 105% | growth [2]: 103% | growth [4]: 97.7% | growth [5]: 104% | growth [20]: 104% | growth [6]: 101% | growth [7]: 103% | growth [8]: 99.4% | growth [9]: 112% | growth [10]: 114% | growth [11]: 115% | growth [12]: 101% | growth [13]: 85.7% | growth [14]: 109% | growth [15]: 107% | growth [16]: 98.9% | growth [17]: 103% | growth [18]: 96.1% | growth [19]: 107%

O=C(c1ccc(F)cc1)C1CCN(CCn2c(=O)[nH]c3ccccc3c2=O)CC1
growth [1]: 105% | growth [2]: 98.4% | growth [4]: 110% | growth [5]: 101% | growth [20]: 87.4% | growth [6]: 94.2% | growth [7]: 102% | growth [8]: 98.7% | growth [9]: 108% | growth [10]: 106% | growth [11]: 89.3% | growth [12]: 105% | growth [13]: 64.6% | growth [14]: 105% | growth [15]: 94.8% | growth [16]: 84.2% | growth [18]: 101% | growth [19]: 95.5%

CCN1C(=O)N(CC)C2C1NN=c1s/c(=C\c3ccccc3)c(=O)n12 (stereo unspecified)
growth [1]: 11% | growth [2]: 3.09% (active) | growth [4]: 27.1% | growth [5]: 8.08% (active) | growth [20]: 23.9% | growth [6]: -9.58% (active) | growth [7]: 24.3% | growth [8]: 15.9% | growth [9]: 60.6% | growth [10]: 42.5% | growth [11]: 47.1% | growth [12]: 26.5% | growth [13]: 37.9% | growth [14]: 65.6% | growth [15]: 30.2% | growth [16]: 27.1% | growth [17]: 9.75% (active) | growth [18]: 6.04% (active) | growth [19]: 10.9%

CCOC(=O)c1c(C)c2c(n1Cc1ccccc1)CSc1cc(C#N)c(=O)[nH]c1-2
growth [1]: 66.3% [100 µM] | growth [2]: 71% [100 µM] | growth [4]: 89.3% [100 µM] | growth [5]: 49.8% [100 µM] | growth [20]: 70% [100 µM] | growth [6]: 100% [100 µM] | growth [7]: 70.9% [100 µM] | growth [8]: 72.9% [100 µM] | growth [9]: 105% [100 µM] | growth [10]: 92.2% [100 µM] | growth [11]: 67.1% [100 µM] | growth [13]: 85.6% [100 µM] | growth [14]: 40.5% [100 µM] | growth [15]: 49.3% [100 µM] | growth [16]: 58.9% [100 µM] | growth [17]: 92% [100 µM] | growth [18]: 90.4% [100 µM] | growth [19]: 118% [100 µM]

CC/C(=C(/c1ccc(Cl)cc1)c1ccc(OCCCN(C)C)cc1)c1ccc(OC)cc1
growth [1]: 12.8% | growth [2]: 1.68% (active) | growth [4]: 82.8% | growth [5]: 6.12% (active) | growth [20]: 49.3% | growth [6]: 63.4% | growth [7]: 104% | growth [8]: 16.6% | growth [9]: 76.6% | growth [10]: 105% | growth [11]: 91% | growth [12]: 83.3% | growth [13]: 62.5% | growth [14]: 66.7% | growth [15]: 83.6% | growth [16]: 82.3% | growth [17]: 76.3% | growth [18]: 37% | growth [19]: 28.1%

CC(=O)OCC(=O)O[C@@H]1C[C@]2(C(C)C)O[C@@]1(C)[C@@H]1CC[C@@H](C)[C@H]1[C@@H]2OC(=O)/C=C/c1ccccc1
growth [1]: 81.4% | growth [2]: 82.3% | growth [4]: 86.6% | growth [5]: 74.7% | growth [20]: 58.6% | growth [6]: 74.4% | growth [7]: 81% | growth [8]: 90.2% | growth [9]: 102% | growth [10]: 90.9% | growth [11]: 68.9% | growth [12]: 20.3% | growth [14]: 81.1% | growth [15]: -4.65% (active) | growth [16]: -2.07% (active) | growth [17]: -92.5% (active) | growth [18]: 70.7% | growth [19]: 74.5%

C(CCCSC1=NCCN1)CCSC1=NCCN1
growth [1]: 102% | growth [2]: 95% | growth [4]: 114% | growth [5]: 98.2% | growth [20]: 64.7% | growth [6]: 107% | growth [7]: 107% | growth [8]: 99.1% | growth [9]: 113% | growth [10]: 122% | growth [11]: 109% | growth [12]: 103% | growth [13]: 80.3% | growth [15]: 100% | growth [16]: 101% | growth [17]: 103% | growth [18]: 101% | growth [19]: 102%

O=S(=O)(Nc1ccc(Br)cc1)c1ccc(-c2cnc(C3CC3)o2)cc1
growth [1]: 20.8% | growth [2]: 13.9% | growth [4]: 35.3% | growth [5]: 24.9% | growth [20]: 29.2% | growth [6]: 19.2% | growth [7]: 23.6% | growth [8]: 45.9% | growth [9]: 53.5% | growth [10]: 33.6% | growth [11]: 53% | growth [12]: 33.8% | growth [13]: 42.3% | growth [14]: 64.1% | growth [15]: 30.8% | growth [16]: 40.6% | growth [17]: -6.87% (active) | growth [18]: 7.7% (active) | growth [19]: 15.8%

Cc1ccc(-c2nc(C#N)c(S(=O)(=O)n3nc(C)cc3N)o2)cc1
growth [1]: 49.2% | growth [2]: 50.1% | growth [4]: 97.5% | growth [5]: 95.4% | growth [6]: 90% | growth [7]: 96.1% | growth [8]: 56.4% | growth [9]: 93.8% | growth [10]: 98.3% | growth [11]: 121% | growth [12]: 90.1% | growth [13]: 79.8% | growth [14]: -64.9% (active) | growth [15]: -37.8% (active) | growth [16]: 82% | growth [17]: 76.1% | growth [18]: -18.8% (active) | growth [19]: -38% (active)

C=C(c1ccc(C(=O)O)c(F)c1)c1cc2c(cc1C)C(C)(C)C=CC2(C)C
growth [1]: 79.3% | growth [2]: 80.7% | growth [4]: 67.9% | growth [5]: 65.7% | growth [20]: 70.3% | growth [6]: 69.7% | growth [7]: 81.1% | growth [8]: 81.4% | growth [9]: 98.4% | growth [10]: 87.1% | growth [11]: 69.9% | growth [13]: 81.4% | growth [14]: 94.4% | growth [15]: 83.4% | growth [16]: 81.7% | growth [18]: 85.3% | growth [19]: 87.3%
